DAX1 inh-1: NR0B1 (DAX1) inhibition | AID 504766 | P51843 | inhibition, % at 6.75 µM | HEK293 Gal4-DAX1 luciferase reporter, luminescence | 340,000 tested, 0.99% active;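 active = inhibition above the mean over all tested compounds plus 3 SD, cut at about 4.2% in these data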;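 note: 0% = DAX1-transfected cells with DMSO and 100% = empty-vector control cells with DMSO; inhibition shows as a rise in luminescence from relieved DAX1 repression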
Target sequence (P51843 207-470 limits assumed): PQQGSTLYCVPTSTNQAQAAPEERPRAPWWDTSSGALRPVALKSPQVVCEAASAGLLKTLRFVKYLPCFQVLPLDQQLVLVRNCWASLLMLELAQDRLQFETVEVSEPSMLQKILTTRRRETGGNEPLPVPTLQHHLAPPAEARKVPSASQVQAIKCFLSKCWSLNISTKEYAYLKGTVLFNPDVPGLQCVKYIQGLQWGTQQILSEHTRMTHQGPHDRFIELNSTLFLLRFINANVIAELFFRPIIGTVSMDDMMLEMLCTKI
hcDAF-12 act: activates DAF-12 receptor from parasite H. contortus. activation, % at 6.8 µM. 370,000 tested, 1.4% active. HEK293 hcDAF-12 lit1-tk-luc reporter, luminescence; 0% DMSO, 100% Δ7-dafachronic acid;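 active = activation above the mean of all tested compounds plus 3 SD, cut at about 5.5% in these data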;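 note: 100% = response to 3 µM Δ7-dafachronic acid high control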
DAX1 inh-2: DAX1 (NR0B1) inhibition, primary screen; AID 652010; HEK293T StAR-luciferase reporter, SF-1/DAX-1 repression relief; inhibition, % at 6.8 µM; 370,000 tested, 1.1% active;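 active = inhibition above the mean over all tested compounds plus 3 SD, cut at about 3.6% in these data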;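 note: 0% = DAX-1 cells with DMSO and 100% = cells lacking DAX-1 with DMSO; higher inhibition means more luminescence from relief of DAX-1 repression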
hgDAF12 agonist: hgDAF-12 agonism, primary luciferase screen. HEK293 GAL4-hgDAF12 UAS-luciferase reporter, agonist luminescence; normalized to butyrate control. activation, % at 6.8 µM. 370,000 tested, 1.8% active;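 active = activation above a cutoff set at the mean of all screened compounds plus 3 SD, cut at about 10% in these data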;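 note: 0% = DMSO wells and 100% = sodium butyrate wells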
ssDAF-12 act: activators of S. stercoralis DAF-12 nuclear receptor. HEK293 ssDAF-12/GRIP1 lit1-tk-luc reporter, luminescence; % of 3 µM dafachronic acid response. activation, % at 6.8 µM. 370,000 tested, 1% active. AID 652126;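 active = activation above the mean over all tested compounds plus 3 SD, cut at about 0.9% in these data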;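 note: 0% = DMSO-only wells and 100% = 3 µM delta7-dafachronic acid wells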
An asterisk follows results filed as active. Shown are actives, neighbours in structure and some others; about 4.1% of the full set was active somewhere.

Results for CCn1c(CNC(=O)Cc2ccc(OC)cc2)nnc1SCC(=O)NC1CCCCC1 ?
DAX1 inh-1: -0.4; hcDAF-12 act: 0.0; DAX1 inh-2: -0.2; hgDAF12 agonist: -0.9; ssDAF-12 act: 1.0*

Results for CCOc1cc(N(CC)CC)ccc1/C=C(/C#N)c1nc2ccccc2[nH]1 ?
DAX1 inh-1: 6.5*; hcDAF-12 act: -1.3; DAX1 inh-2: 0.4; hgDAF12 agonist: 1.9; ssDAF-12 act: -1.4

What do the screens show for `CCN(CC)C(=O)CC[C@H]1CC[C@]2(CCCN(Cc3cccc4ccccc34)C2)O1`?
hcDAF-12 act: -1.4; DAX1 inh-2: 0.3; hgDAF12 agonist: -1.4; ssDAF-12 act: -0.9

Results for CCC1(c2ccccc2)NC(=O)N(CC(=O)N(C)CC(=O)Nc2cccc(F)c2)C1=O (stereo not drawn) ?
DAX1 inh-1: 0.5; hcDAF-12 act: 3.1; DAX1 inh-2: 1.6; hgDAF12 agonist: 0.6; ssDAF-12 act: -0.7

What do the screens show for `COc1ccc(C(=O)N/N=C/c2ccc(SC)cc2)cc1`?
DAX1 inh-1: -0.2; hcDAF-12 act: -2.4; DAX1 inh-2: -0.2; hgDAF12 agonist: 11.5*; ssDAF-12 act: -0.6

What do the screens show for `C=CCn1c(SCC(=O)c2ccc(F)cc2)nnc1-c1ccc2c(c1)OCO2`?
DAX1 inh-1: 0.3; hcDAF-12 act: -1.7; DAX1 inh-2: -0.7; hgDAF12 agonist: -3.4; ssDAF-12 act: 1.3*

How did COC(=O)[C@H](C(C)C)N(Cc1cn(Cc2ccc(C)cc2)nn1)S(=O)(=O)c1ccccc1Br do in these assays?
hcDAF-12 act: -2.4; DAX1 inh-2: -1.3; hgDAF12 agonist: 2.6; ssDAF-12 act: -1.6

Results for O=[N+]([O-])c1ccccc1C=CC=NN=Cc1ccccc1O ?
DAX1 inh-1: 5.5*; hcDAF-12 act: 1.8; DAX1 inh-2: -1.0; hgDAF12 agonist: 1.1; ssDAF-12 act: -0.1

What do the screens show for `O=C(Nc1ccc(N2CCOCC2)c(Cl)c1)c1ccc(F)cc1`?
DAX1 inh-1: 5.2*; hcDAF-12 act: 0.4; DAX1 inh-2: 1.0; hgDAF12 agonist: 5.7; ssDAF-12 act: -1.1

How did CCSc1ccc(/C(N)=N/OC(=O)c2cccs2)cn1 do in these assays?
DAX1 inh-1: 1.6; hcDAF-12 act: 2.2; DAX1 inh-2: 3.9*; hgDAF12 agonist: 6.4; ssDAF-12 act: -0.5

Results for O=C1C=CC(=O)N1CCNc1ncc(C(F)(F)F)cc1Cl ?
DAX1 inh-1: -1.6; hcDAF-12 act: -4.0; DAX1 inh-2: -1.5; hgDAF12 agonist: -5.8; ssDAF-12 act: -1.2

What do the screens show for `COC(=O)c1cnc(SCc2ccc(Cl)cc2)n1C`?
DAX1 inh-1: -0.3; hcDAF-12 act: -0.2; DAX1 inh-2: 0.4; hgDAF12 agonist: 6.1; ssDAF-12 act: -1.0

What do the screens show for `O=c1c2c3c(sc2nc2n1CCCCC2)C(O)CCC3` (stereo not drawn)?
DAX1 inh-1: 0.7; hcDAF-12 act: 2.0; DAX1 inh-2: 3.6; hgDAF12 agonist: 11.2*; ssDAF-12 act: -1.1

What do the screens show for `CCN(CCn1cccn1)C(=O)c1ccc2nc(Cc3ccc(OC)cc3)oc2c1`?
DAX1 inh-1: 0.9; hcDAF-12 act: 0.1; DAX1 inh-2: 0.1; hgDAF12 agonist: 0.8; ssDAF-12 act: -1.3

What do the screens show for `CC(C)c1cccc(C(C)C)c1NC(=S)Nc1cccc(Cl)c1`?
DAX1 inh-1: 5.7*; hcDAF-12 act: -1.0; DAX1 inh-2: -0.3; hgDAF12 agonist: 1.6; ssDAF-12 act: -1.1

What do the screens show for `COc1cc([C@H]2Oc3c(OC)cc(CCCO[C@@H]4O[C@H](CO)[C@@H](O)[C@H](O)[C@H]4O)cc3[C@@H]2CO)ccc1O`?
DAX1 inh-1: 4.7*; hcDAF-12 act: 0.6; DAX1 inh-2: 1.7; hgDAF12 agonist: -0.9; ssDAF-12 act: -1.1

What do the screens show for `CC(C)C[C@H]1COc2cccc(N3CCSCC3)c2S(=O)(=O)N1C`?
hcDAF-12 act: -1.9; DAX1 inh-2: -0.5; hgDAF12 agonist: 0.2; ssDAF-12 act: -1.2

Results for O=C(N/N=C1\C2CN3CCN(C2)CC1(c1ccccc1)C3)c1ccc(F)cc1 ?
DAX1 inh-1: 1.8; hcDAF-12 act: -0.8; DAX1 inh-2: 0.6; hgDAF12 agonist: 9.8; ssDAF-12 act: -1.7

What do the screens show for `CC(C)(C)c1ccc(C(=O)N2CCOC23CCCCC3)cc1`?
hcDAF-12 act: -0.7; DAX1 inh-2: 1.8; hgDAF12 agonist: -3.8; ssDAF-12 act: -1.3

What do the screens show for `CCc1cccc(C)c1NC(=O)CN1C(=O)c2ccccc2S1(=O)=O`?
DAX1 inh-1: 2.0; hcDAF-12 act: -0.5; DAX1 inh-2: -0.4; hgDAF12 agonist: 1.1; ssDAF-12 act: -1.3
